The supplement of paper PMC6555819

System: VDR:RXRa (NR concentration 270 nM, RXRa partner concentration 90 nM)
Experiment: PBM binding z-score (relative to random genomic background probes); higher = stronger binding; sequences stand for … in GC…GCGATTGACAGCGTAGAATGAAGG
Procedure: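 Protein-binding microarray (Agilent 4x180K custom design, double-stranded 60-nt probes: 5' GC cap, 34-nt variable region, 24-nt constant primer region; full probe sequence given). Purified or IVT nuclear receptor:RXRα heterodimers (3:1 NR:RXRα, mostly 270:90 nM) or homodimers were incubated for 1 h in PBS with 2% milk and no ligand, then detected with Alexa488 antibodies. Fluorescence from o1-orientation probes (~5 replicates averaged) was converted to z-scores against 500 random hg19 background probes. Variable regions are seed direct-repeat (DR0–DR5) sites, all their single-nucleotide variants and half-site ablations.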

| Sequence | PBM binding z-score |
| --- | --- |
| TAGGCTAGGTCATTGGGCCAGTATAGTACGCATC | 2.03 |
| ATGGAAAGGTCGAGGTGAGTATAGAGAAAGGGAA | 2.81 |
| CCTGCTAGGTTAATGGTCAGCTAAAGCAGCTCGC | -0.293 |
| ATCGAAAGGTCGTGAGCTGAGTATACAGAAAGGC | 2.95 |
| CAAACTAGGTCACAGCGGTCAAAGTCCGTGCGTA | 5.9 |
| ATATGTAGGTTATCGTGTCATTCAGTTTGCGCAT | 2.28 |
| CCTGCTAGGTCACTGGTCAGCTAAAGCAGCTCGC | 1.39 |
| AATTCAGGGTCATCGTAGGCCAGAGTACGCACAG | 5.7 |
| AGAACGAGGGCACGCTGAGTTGATATCAGAGTAG | 2.02 |
| TAGCCTAGGTCATGCGGGCCGGTATAGTGTCGGC | 2.22 |
| GCTTGTTGATCAAGGTTAAGAAAGACTAAGCTAA | 0.122 |
| TTTCCAAGGTGAAGGTCGTTGATCCCTCTGTAGA | 1.45 |
| TGAATGAGATTAAAGATCAGGGAACGTGGCGTCG | -0.176 |
| GCTGCTAGGTCAGGTAGGTCAGCTAACGGGTACG | 3.35 |
| TCGAATAGGTTACCAATGGGGCATTCAGCTTTCT | 0.811 |
| TCATATTGGTAAATGCTAGGTGAAAGTCCGATCT | 0.687 |
| CATCCAAGGTCAATGCTAGGTCAGTGAAAGCATT | 4.82 |
| ATTCAAAGTTCAGGACGAGGTAACGTAAAGCACG | 3.14 |
| CCTCGGAGGACAGAAGGTCCGAGCTGTCCGCTTT | -0.656 |
| CCTACGGGGCCATCAGGTCATTGATATCAACGTT | 3.06 |

| Sequence | PBM binding z-score |
| --- | --- |
| TCCTGTAGATCAGCAGGTTAAGAAAGCTGGCCAA | 0.177 |
| TCATATAGATAAATGCTAGGTGAAAGTCCGATCT | 0.736 |
| GATACAGGGTCAGCAAGAGGCCAGAGTATGGAAA | 3.43 |
| ACTCGGAGGACCAAGGTCAGAGCTACGCCAGTGA | 1.34 |
| ATACCATGGTGATCGTGAGGTCGTTGATACTAAC | 2.03 |
| ATCTCTCGGTAAAGTTCAGTGAAAGATCGATAGA | 1.1 |
| TAGCCTAGGTCATTGGGCCCGTATAGTACGCATC | 2.74 |
| TCTTGTAGATTAGCAGGTTAAGAAAGCTGGCCAA | 0.63 |
| ATCTCTAGATAACAAGTTCAGTGAAAGAGAGGAC | 1.45 |
| ATACCTAGGTGATCGTGAGGTCGTTGATACTAAC | 2.66 |
| CGAACTAGGTCATAACAGGACAGTGAAGGATGAT | 1.89 |
| GCTGCTAGGTCAGGTTTGTCAGCTAACGGGTACG | 0.236 |
| GGAACGAGTGCATTCGAGTTGATAGCATGGCGAT | 2.95 |
| AGTCAAAGTTCATCTAGGTAACGTACGATATGCT | 5.15 |
| TAGACTAGGTCAGATCGGGCCAGTATACGCTATA | 0.598 |
| CGTCCAAGGTCATAGGAGGTCCGTGAAGACAGAT | 4.88 |
| TCTTGTAGTTCAGCAGGTTAAGAAAGCTGGCCAA | 1.78 |
| CGTCAAAGTTCAACTAAGGTAACGGAAAGCACGC | 4.7 |
| TCATATAGGTAAATGCTAGGTGAAAGGCCGATCT | 0.727 |
| GCAGACAAGTGAAACGCAGGTAACTCAGGGTGGC | -0.581 |
